Shown are actives, neighbours in structure and some others; about 11% of the full set was active somewhere.
L3MBTL1 inh: qHTS Assay for the Inhibitors of L3MBTL1. Lethal(3)malignant brain tumor-like protein 1 (Homo sapiens), Q9Y468. AlphaScreen L3MBTL1–H3K9me1 peptide binding. Potency, µM (highest dose often 57.1 µM), most hits filed as inhibitors. 230,000 compounds, 0.66% hits. AID 485360, 2010; note: nearly all actives have a fitted effect of over 60% in size
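Displacement of a biotinylated histone H3(1-15) peptide monomethylated at Lys9 (75 nM) from L3MBTL1 (50 nM) was measured by AlphaScreen after a 30 min room-temperature compound incubation; cefsulodin titration served as intraplate control.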
G9a block: qHTS Assay for Inhibitors of Histone Lysine Methyltransferase G9a; Histone-lysine N-methyltransferase EHMT2 (Homo sapiens), Q96KQ7; G9a H3K9 monomethylation, AlphaScreen, 2 h; Potency, µM (top dose mostly 102 µM), usual class: inhibitors; 350,000 compounds, 8.8% hits; note: nearly all actives have a fitted effect of over 75% in size
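Readings reflect AlphaScreen signal from monomethyl-H3K9 antibody detection. HMT at 20 nM; substrate b-H3K9 500 nM; cofactor SAM 20 uM; 2 h RT reaction; compounds tested as titrations in qHTS with 15 min preincubation.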
BAZ2B block: qHTS Assay for Inhibitors of BAZ2B | AlphaScreen BAZ2B-H3K14Ac peptide displacement | Potency, µM (doses to about 114 µM), most hits filed as inhibitors | Bromodomain adjacent to zinc finger domain protein 2B (Homo sapiens), Q9UIF8 | 360,000 compounds, 4.4% hits; note: nearly all actives have a fitted effect of over 60% in size
Target sequence (Q9UIF8 whole entry, looked up, the tested form may be a part): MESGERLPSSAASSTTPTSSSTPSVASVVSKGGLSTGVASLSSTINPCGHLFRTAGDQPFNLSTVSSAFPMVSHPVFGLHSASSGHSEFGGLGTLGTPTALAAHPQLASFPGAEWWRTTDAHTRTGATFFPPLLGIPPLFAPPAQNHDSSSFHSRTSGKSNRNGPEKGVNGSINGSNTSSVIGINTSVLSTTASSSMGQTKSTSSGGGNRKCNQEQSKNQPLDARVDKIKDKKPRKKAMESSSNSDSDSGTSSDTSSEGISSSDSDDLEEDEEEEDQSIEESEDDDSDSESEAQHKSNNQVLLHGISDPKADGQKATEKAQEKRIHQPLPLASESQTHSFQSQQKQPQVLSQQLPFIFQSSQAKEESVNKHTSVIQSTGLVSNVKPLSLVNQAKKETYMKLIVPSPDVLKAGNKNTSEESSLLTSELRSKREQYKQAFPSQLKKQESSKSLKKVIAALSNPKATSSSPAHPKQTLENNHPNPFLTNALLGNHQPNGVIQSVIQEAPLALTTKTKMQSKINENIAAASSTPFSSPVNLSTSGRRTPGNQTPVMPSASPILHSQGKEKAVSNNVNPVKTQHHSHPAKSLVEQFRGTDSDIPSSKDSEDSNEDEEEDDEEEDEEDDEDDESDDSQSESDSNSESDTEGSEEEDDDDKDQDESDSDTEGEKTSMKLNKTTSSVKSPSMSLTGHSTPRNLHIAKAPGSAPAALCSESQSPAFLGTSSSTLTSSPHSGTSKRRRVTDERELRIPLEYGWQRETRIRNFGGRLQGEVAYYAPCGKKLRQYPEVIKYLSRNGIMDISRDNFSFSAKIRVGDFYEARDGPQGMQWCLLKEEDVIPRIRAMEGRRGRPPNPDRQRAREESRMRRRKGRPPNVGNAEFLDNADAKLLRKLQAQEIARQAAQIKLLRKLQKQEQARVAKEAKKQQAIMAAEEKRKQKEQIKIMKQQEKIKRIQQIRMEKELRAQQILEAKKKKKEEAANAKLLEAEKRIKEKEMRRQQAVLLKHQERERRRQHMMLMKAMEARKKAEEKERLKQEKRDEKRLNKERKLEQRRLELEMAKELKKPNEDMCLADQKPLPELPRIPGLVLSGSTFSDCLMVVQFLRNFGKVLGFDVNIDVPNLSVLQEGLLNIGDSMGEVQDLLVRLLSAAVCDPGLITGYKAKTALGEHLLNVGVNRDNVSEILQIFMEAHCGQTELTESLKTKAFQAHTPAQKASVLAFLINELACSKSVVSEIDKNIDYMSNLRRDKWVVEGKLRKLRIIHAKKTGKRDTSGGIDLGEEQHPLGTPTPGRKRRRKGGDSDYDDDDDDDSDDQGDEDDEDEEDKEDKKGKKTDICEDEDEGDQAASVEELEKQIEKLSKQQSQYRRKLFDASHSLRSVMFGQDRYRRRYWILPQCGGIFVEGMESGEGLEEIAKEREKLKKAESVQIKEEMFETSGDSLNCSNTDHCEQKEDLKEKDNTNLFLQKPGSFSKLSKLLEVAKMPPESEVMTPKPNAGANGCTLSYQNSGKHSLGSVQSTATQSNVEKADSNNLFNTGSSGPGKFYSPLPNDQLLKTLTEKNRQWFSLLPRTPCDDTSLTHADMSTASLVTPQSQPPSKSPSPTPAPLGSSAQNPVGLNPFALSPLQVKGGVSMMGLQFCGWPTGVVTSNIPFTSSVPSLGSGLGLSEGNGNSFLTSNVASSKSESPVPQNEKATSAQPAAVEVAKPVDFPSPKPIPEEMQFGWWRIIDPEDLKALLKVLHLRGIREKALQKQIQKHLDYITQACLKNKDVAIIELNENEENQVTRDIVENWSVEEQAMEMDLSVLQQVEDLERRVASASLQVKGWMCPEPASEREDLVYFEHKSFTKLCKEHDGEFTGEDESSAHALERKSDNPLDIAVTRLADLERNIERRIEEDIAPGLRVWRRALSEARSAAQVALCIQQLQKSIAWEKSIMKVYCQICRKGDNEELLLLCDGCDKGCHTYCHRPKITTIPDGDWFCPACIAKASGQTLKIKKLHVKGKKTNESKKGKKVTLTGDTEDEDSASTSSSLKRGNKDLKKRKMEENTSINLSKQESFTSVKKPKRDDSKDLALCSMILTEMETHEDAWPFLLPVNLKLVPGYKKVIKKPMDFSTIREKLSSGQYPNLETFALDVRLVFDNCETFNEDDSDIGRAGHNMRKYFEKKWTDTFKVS
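In this displacement format the biotinylated H3(5-23) peptide acetylated at Lys14 serves as ligand at 50 nM, with BAZ2B at 50 nM in PBS pH 7.4 containing 0.01% Tween-20. Donor and acceptor beads are 10 ug/mL final.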
HP1b chromo inh: HTS for Inhibitors of HP1-beta Chromodomain Interactions with Methylated Histone Tails | AlphaScreen HP1-beta / biotin-H3K9me3 peptide binding | Potency, µM (titrated, usually from 114 µM), hits mostly inhibitors | 390,000 compounds, 0.56% hits | AID 540317, 2011; note: nearly all actives have a fitted effect of over 70% in size
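Compound inhibition of the preformed complex between 50 nM HP1-beta and 50 nM biotinylated H3K9me3 peptide was read by AlphaScreen. Buffer was PBS pH 7.4 with 0.01% Tween-20. Incubations ran 30 min at room temperature, with 10 ug/mL donor/acceptor beads.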
JMJD2A Tudor inh: qHTS Assay for Inhibitors of JMJD2A-Tudor Domain; AlphaScreen JMJD2A-Tudor / H3K4me3 peptide binding; Potency, µM (doses to about 114 µM), most hits filed as inhibitors; 390,000 compounds, 4.4% hits; note: nearly all actives have a fitted effect of over 50% in size
Numbers stand for hits; [ ] = dose if it differs, or a comment. Calls come from the whole dose curve; as a rule, active = well fitted inhibition curve with a large enough effect; inconclusive = small, poorly fitted or top-dose-only effect; inactive = no such curve, though single readings can be large or run the other way.

For O=C1C2C3C=CC(C3)C2C(=O)N1CN(Cc1ccccc1)CN1C(=O)C2C3C=CC(C3)C2C1=O (stereo not drawn) the results were L3MBTL1 inh inactive, G9a block inactive, BAZ2B block inactive, HP1b chromo inh inactive and JMJD2A Tudor inh inactive.
For O=C(COC(=O)C12CC3CC(CC(O)(C3)C1)C2)NCc1ccco1 the results were HP1b chromo inh inactive and JMJD2A Tudor inh inactive.
For O=C(CCN1C(=O)/C(=C/c2ccccc2Cl)SC1=S)Nc1ccccn1 the results were G9a block 7.9µM, BAZ2B block inconclusive, HP1b chromo inh inactive and JMJD2A Tudor inh inactive.
N#C/C(=C(/O)c1ccc(Cl)cc1)c1nc2ccccc2[nH]1 was read as G9a block inactive, BAZ2B block inactive, HP1b chromo inh inactive and JMJD2A Tudor inh inactive.
`Cc1nc2sc(C(N)=O)c(N)c2c(-c2ccc(Br)cc2)c1C(=O)Nc1ccc(Cl)cc1` gave G9a block inactive, BAZ2B block inactive, HP1b chromo inh inactive and JMJD2A Tudor inh inactive.
Screening CC(=O)c1cccc(NC(=O)c2cccc(NC(=O)c3ccco3)c2)c1 returned L3MBTL1 inh inactive, G9a block 45µM, BAZ2B block 79µM, HP1b chromo inh inactive and JMJD2A Tudor inh inactive.
`COc1ccccc1C1NC(c2ccc3c(c2)OCO3)=CC(c2cc(Br)ccc2O)N1` (stereo not drawn) gave HP1b chromo inh inactive and JMJD2A Tudor inh inactive.
Screening COC(=O)[C@@H]1[C@H]2C[C@H]3c4[nH]c5ccccc5c4CCN3C[C@H]2CC[C@@H]1O returned G9a block inactive.
Nc1c(C(=O)O)sc2nc(-c3ccccc3)c3c(c12)CCCC3 was read as L3MBTL1 inh inactive, G9a block 6.3µM, BAZ2B block inactive, HP1b chromo inh inactive and JMJD2A Tudor inh inactive.
Screening Cc1ccc2c(c1)NC(=O)CC(c1ccccc1)=N2 returned L3MBTL1 inh inactive, G9a block inactive, BAZ2B block inactive, HP1b chromo inh inactive and JMJD2A Tudor inh inactive.
`COc1ccccc1CNS(=O)(=O)c1cc(C)ccc1OC` gave L3MBTL1 inh inactive, G9a block inactive, BAZ2B block inactive, HP1b chromo inh inactive and JMJD2A Tudor inh inactive.
Brc1ccc(CN2CCN(c3ccccn3)CC2)s1 was read as G9a block 14µM, BAZ2B block 45µM, HP1b chromo inh inconclusive and JMJD2A Tudor inh 7.9µM.
For Cc1ccc(-c2cc(C(=O)NCCCn3ccnc3)c3cc(Br)ccc3n2)o1 the results were L3MBTL1 inh inactive, G9a block inconclusive, BAZ2B block inactive, HP1b chromo inh inactive and JMJD2A Tudor inh 79µM.
`Nc1ccccc1Nc1cc(-c2ccccc2)[nH]n1` gave L3MBTL1 inh inactive, G9a block 40µM, BAZ2B block 40µM, HP1b chromo inh inconclusive and JMJD2A Tudor inh 50µM.
`O=C(Nc1ccccc1)N1CCN(c2cccc(C(F)(F)F)c2)CC1` gave G9a block inactive, BAZ2B block inactive, HP1b chromo inh inactive and JMJD2A Tudor inh inactive.
`Cc1ccc(/C=N/N2CCN(Cc3ccc(Cl)cc3)CC2)o1` gave G9a block 50µM, BAZ2B block inconclusive, HP1b chromo inh inactive and JMJD2A Tudor inh inconclusive.
COc1ccc(OC)c([N+](=O)[O-])c1C(N)=O was read as L3MBTL1 inh inconclusive, G9a block 32µM, BAZ2B block 50µM, HP1b chromo inh inconclusive and JMJD2A Tudor inh 50µM.
`OCCN(Cc1ccccc1)CC1CC2C=CC1C2` (stereo not drawn) gave G9a block 14µM, BAZ2B block inconclusive, HP1b chromo inh inactive and JMJD2A Tudor inh 3.2µM.
CCCN1C(C(=O)c2ccccc2)=C(OC(=O)C(C)(C)C)c2ccccc2S1(=O)=O was read as G9a block inactive, BAZ2B block inactive, HP1b chromo inh inactive and JMJD2A Tudor inh inactive.
CCCCn1cnc2c(c(CC#N)nn2-c2ccccc2)c1=N was read as HP1b chromo inh inactive and JMJD2A Tudor inh inactive.

Screening results: PubChem BioAssay, National Center for Advancing Translational Sciences (NCATS)
